# Structures can show the parent of a compound that is named as a salt.
# System: HL-1
# Assay: relative cell viability (CellTiter-Glo) vs DMSO control (% of DMSO control); higher = more viable cells
# Summary of the method: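 Compounds at 40, 200, 1000 or 5000 nM in 0.01% DMSO were added to HL-1 mouse atrial cardiomyocytes plated at 1000 cells per well in 384-well plates. The next day, cells were exposed to 1% O2 for 48 h and then reoxygenated for 24 h, or left in normoxia for the same time. Viability was read with CellTiter-Glo luminescence and normalised to vehicle-treated controls.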
# [1] = oxygen condition: hypoxia 48 h (1% O2) + reoxygenation 24 h, 40 nM
# [2] = oxygen condition: hypoxia 48 h (1% O2) + reoxygenation 24 h, 200 nM
# [3] = oxygen condition: hypoxia 48 h (1% O2) + reoxygenation 24 h, 1000 nM
# [4] = oxygen condition: hypoxia 48 h (1% O2) + reoxygenation 24 h, 5000 nM
# [5] = oxygen condition: normoxia 72 h, 40 nM
# [6] = oxygen condition: normoxia 72 h, 200 nM
# [7] = oxygen condition: normoxia 72 h, 1000 nM
# [8] = oxygen condition: normoxia 72 h, 5000 nM
Compound,relative cell viability [1],relative cell viability [2],relative cell viability [3],relative cell viability [4],relative cell viability [5],relative cell viability [6],relative cell viability [7],relative cell viability [8]
CCCc1nn(C)c2c(=O)[nH]c(-c3cc(S(=O)(=O)N4CCN(C)CC4)ccc3OCC)nc12 [Sildenafil citrate],99.7,102,105,104,107,103,101,109
CC(=O)OCC(=O)[C@@]12OC(C)(C)O[C@@H]1C[C@H]1[C@@H]3C[C@H](F)C4=CC(=O)C=C[C@]4(C)[C@@]3(F)[C@@H](O)C[C@@]12C [Fluocinonide],93.4,91.8,89.8,99,92.3,88.7,89.5,91.2
COc1ccc(C2C(=O)c3ccccc3C2=O)cc1 [Anisindione],99.6,102,105,118,102,78.2,114,120
O=C1c2c(O)ccc(O)c2C(=O)c2c(NCCNCCO)ccc(NCCNCCO)c21 [Mitoxantrone Hydrochloride],4.78,4.55,5.93,3.1,4.75,4.41,3.59,3.38
NS(=O)(=O)c1cc2c(cc1C(F)(F)F)NC(Cc1ccccc1)NS2(=O)=O (stereo unspecified) [Bendroflumethiazide],93.6,98.4,101,106,104,100,105,110
CNC(=O)c1ccccc1Sc1ccc2c(/C=C/c3ccccn3)n[nH]c2c1 [Axitinib],110,114,117,116,105,108,112,111
CCOc1ccc2ccccc2c1C(=O)N[C@@H]1C(=O)N2[C@@H]1SC(C)(C)[C@@H]2C(=O)O [nafcillin sodium monohydrate],92.6,104,105,109,99.1,101,103,107
CCCCCCCCCCC[C@@H](C[C@@H]1OC(=O)[C@H]1CCCCCC)OC(=O)[C@H](CC(C)C)NC=O [Orlistat],104,115,94.9,107,108,112,102,103
OCC(CO)N[C@H]1C[C@](O)(CO)[C@@H](O)[C@H](O)[C@H]1O [Voglibose],109,117,113,113,105,114,116,115
CN(C)CCc1c[nH]c2ccc(CS(=O)(=O)N3CCCC3)cc12 [Almotriptan malate],98,99,97.6,91.9,98.2,103,102,52.1
Clc1ccc2c(c1)CCc1cccnc1C2=C1CCNCC1 [Desloratadine],92.5,109,102,97,105,97.5,104,103
C#CCC(Cc1cnc2nc(N)nc(N)c2n1)c1ccc(C(=O)N[C@@H](CCC(=O)O)C(=O)O)cc1 (stereo partly specified) [Pralatrexate],38.6,43,37.3,38.9,44.3,42.7,46.2,41.8
O=C(O)C[C@H](O)C[C@H](O)/C=C/c1c(C2CC2)nc2ccccc2c1-c1ccc(F)cc1 [Pitavastatin calcium],109,109,85.5,7.03,117,109,88.9,4.53
CC[C@H](C)C(=O)O[C@H]1CCC=C2C=C[C@H](C)[C@H](CC[C@@H]3C[C@@H](O)CC(=O)O3)[C@H]21 [Mevastatin],112,101,99.3,113,101,105,106,119
CN1CCCC(n2nc(Cc3ccc(Cl)cc3)c3ccccc3c2=O)CC1 (stereo unspecified) [Azelastine hydrochloride],96.2,98.2,101,85.4,97.9,102,96.4,84.2
CC[C@@H](CO)NCCN[C@@H](CC)CO [Ethambutol HCl],100,93.4,102,112,90.2,91.3,102,3.47
CN(Cc1cc(Br)cc(Br)c1N)C1CCCCC1 [Bromhexine HCl],97.5,96.2,99.9,102,104,108,98.4,108
COc1nc(N)nc2c1ncn2[C@@H]1O[C@H](CO)[C@@H](O)[C@@H]1O [Nelarabine],113,114,112,112,111,112,108,111
N=C(N)Nc1ccc(C(=O)Oc2ccc3cc(C(=N)N)ccc3c2)cc1 [Nafamostat mesylate],103,104,108,105,105,110,111,107
CC/C(=C(\c1ccccc1)c1ccc(OCCN(C)C)cc1)c1ccccc1 [Tamoxifen Citrate],103,99.9,98.6,108,95.9,107,105,103
CC1=C(/C=C/C(C)=C/C=C/C(C)=C\C(=O)O)C(C)(C)CCC1 [Isotretinoin],103,102,105,111,116,104,107,112

Compound,relative cell viability [1],relative cell viability [2],relative cell viability [3],relative cell viability [4],relative cell viability [5],relative cell viability [6],relative cell viability [7],relative cell viability [8]
CC[C@H]1OC(=O)[C@H](C)[C@@H](O[C@H]2C[C@@](C)(OC)[C@@H](O)[C@H](C)O2)[C@H](C)[C@@H](O[C@@H]2O[C@H](C)C[C@H](N(C)C)[C@H]2O)[C@](C)(O)C[C@@H](C)CN(C)[C@H](C)[C@@H](O)[C@]1(C)O [Azithromycin],109,103,99.3,59.1,105,96.2,102,41.1
CCCCc1ncc(/C=C(\Cc2cccs2)C(=O)O)n1Cc1ccc(C(=O)O)cc1 [Eprosartan Mesylate],96.2,101,103,104,107,102,102,105
Nc1nc(Cl)nc2c1ncn2[C@H]1C[C@H](O)[C@@H](CO)O1 [Cladribine],76.2,30.7,6.18,4.06,55.5,21.9,5.2,4.23
CN1CCC[C@H]1c1cccnc1 [Nicotine Ditartrate],97.5,99.9,106,113,104,104,103,109
CC(C)(Oc1ccc(Cl)cc1)C(=O)O [Clofibric acid],106,105,108,115,104,106,104,109
COc1cc(Nc2c(C#N)cnc3cc(OCCCN4CCN(C)CC4)c(OC)cc23)c(Cl)cc1Cl [Bosutinib],103,104,107,121,110,125,107,116
O=C(O)Cc1ccccc1Nc1c(Cl)cccc1Cl [Diclofenac],97.6,112,103,109,100,105,105,109
O=c1c(-c2ccc(O)cc2)coc2cc(O)cc(O)c12 [Genistein],104,106,113,110,111,104,106,111
NC(=O)c1cccnc1 [Nicotinamide],95.4,97.2,98.5,104,96.7,103,95.5,102
C=C1/C(=C\C=C2/CCC[C@]3(C)[C@@H]([C@H](C)CCCC(C)C)CC[C@@H]23)C[C@@H](O)C[C@@H]1O [Alfacalcidol],109,104,118,106,108,104,88.5,106
Nc1ccc(C(=O)O)c(O)c1 [Aminosalicylate sodium],95.2,102,102,108,105,105,114,108
Nc1nc(CC(=O)Nc2ccc(CCNC[C@H](O)c3ccccc3)cc2)cs1 [Mirabegron],112,110,111,112,103,104,113,129
NC[C@H]1CC[C@H](C(=O)O)CC1 [Tranexamic acid],99.9,102,100,104,101,104,102,112
Cc1cccc(Nc2ccncc2S(=O)(=O)NC(=O)NC(C)C)c1 [Torsemide],103,102,107,106,106,112,112,105
N[C@@H]1CCCCN(c2c(F)cc3c(=O)c(C(=O)O)cn(C4CC4)c3c2Cl)C1 [Besifloxacin HCl],96.9,99.1,96.7,101,101,99.5,98.6,102
CNC(=C[N+](=O)[O-])NCCSCc1csc(CN(C)C)n1 [Nizatidine],108,104,106,95.7,115,104,106,85
CNCC(O)c1ccc(O)c(O)c1 (racemic) [DL-Adrenaline],100,97.8,67.7,15.5,107,93.8,63.6,11.8
CC(=O)[C@H]1CC[C@H]2[C@@H]3CCC4=CC(=O)CC[C@]4(C)[C@H]3CC[C@]12C [Progesterone],109,105,103,116,111,111,111,116
COc1ccccc1OCCNCC(O)COc1cccc2[nH]c3ccccc3c12 (stereo unspecified) [Carvedilol],93.5,110,107,108,104,105,107,107
CCCc1nc2c(C)cc(-c3nc4ccccc4n3C)cc2n1Cc1ccc(-c2ccccc2C(=O)O)cc1 [Telmisartan],107,102,105,101,105,104,107,109
CC(CCc1ccc(O)cc1)NCC(O)c1ccc(O)cc1 (stereo unspecified) [Ractopamine HCl],103,100,108,60.4,98.9,104,106,106
